Only some compounds are listed: those with a hit (about 28% of all), similar ones and a draw of the others.
CYP2C9 activ: human CYP2C9 activators, primary screen, biochemical, luminescence. hit rate 1.4% among 96,000. activation factor at 5 µM. recombinant CYP2C9, luciferin-H conversion; stronger effect = higher value; factor 1 = untreated enzyme, 0 = blocked. Cytochrome P450 2C9 (Homo sapiens), P11712. AID 1024, 2008;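 active = activation factor of 2 or more for CYP2C9 at a 5 µM dose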;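 note: 0 = sulfaphenazole-blocked wells and 1 = vehicle-only wells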
Target sequence (P11712 whole entry, looked up): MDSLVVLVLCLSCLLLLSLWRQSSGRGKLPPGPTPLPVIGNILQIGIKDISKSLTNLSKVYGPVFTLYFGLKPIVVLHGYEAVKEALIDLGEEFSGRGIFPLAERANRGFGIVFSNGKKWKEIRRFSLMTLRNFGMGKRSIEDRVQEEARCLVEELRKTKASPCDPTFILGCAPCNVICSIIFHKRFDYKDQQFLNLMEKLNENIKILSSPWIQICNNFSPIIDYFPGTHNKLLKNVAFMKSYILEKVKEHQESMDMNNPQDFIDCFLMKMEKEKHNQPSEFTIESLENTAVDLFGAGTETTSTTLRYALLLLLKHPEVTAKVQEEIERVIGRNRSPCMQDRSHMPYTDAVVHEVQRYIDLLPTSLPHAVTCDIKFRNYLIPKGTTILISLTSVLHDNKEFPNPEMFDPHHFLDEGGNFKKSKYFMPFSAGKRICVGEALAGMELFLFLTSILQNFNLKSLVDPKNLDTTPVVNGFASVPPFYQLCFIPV
CYP2C9 inh: blockers of cytochrome P450 2C9 activity – biochemical, luminescence, ADME assay, primary screen. hit rate 20% among 96,000. CYP2C9 Supersomes, luciferin-H conversion. P11712. inhibition, % at 5 µM;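 active = blocking of liver enzyme CYP2C9 beyond about 50% at 5 µM, limit read from the data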
PLK1 inh: human PLK1 kinase inhibitors, primary screen, biochemical, TR-FRET; recombinant PLK1 kinase, TR-FRET peptide phosphorylation; inhibition, % at 10 µM; Serine/threonine-protein kinase PLK1 (Homo sapiens), P53350; AID 619, 2007; hit rate 0.53% among 97,000;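 active = inhibition of 50% or more in the single-concentration screen; inactive = inhibition below 50%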;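 note: 0% = DMSO max control and 100% = H-89 dihydrochloride min control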
PLK1 PBD inh: Plk1 polo box domain binding inhibitors, primary screen, biochemical, fluorescence polarization; Serine/threonine-protein kinase PLK1 (Homo sapiens), P53350; Plk1 PBD phosphopeptide binding; inhibition, %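 (tested at about 20 µM)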; hit rate 0.13% among 97,000; in the data active = inhibition above about 34%, passing the limit was not always enough
CYP2C19 act: human CYP2C19 activators, primary screen, biochemical, luminescence; Cytochrome P450 2C19 (Homo sapiens), P33261; activation factor at 5 µM; AID 1025, 2008; recombinant CYP2C19, luciferin-H EGE luminescence; stronger effect = higher value; 0 = fully inhibited enzyme, 1 = untreated enzyme; 96,000 tested, under 10 active;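 active = activation factor of at least 2 at 5 µM in the primary screen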;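 note: 0 = wells with 2.5 mM tranylcypromine and 1 = vehicle-only wells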
CYP2C19 inh: blockers of cytochrome P450 2C19 activity – biochemical, luminescence, ADME assay, primary screen; P33261; CYP2C19 Supersomes, luciferin-H EGE luminescence, 30 min; inhibition, % at 5 µM; hit rate 21% among 96,000; AID 778, 2007;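 active = CYP2C19 inhibition above a set limit at 5 µM in the primary screen, cut at about 50% in these data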;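 note: plate controls were negative control wells for no effect and 2.5 mM tranylcypromine positive control for full effect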
An asterisk follows results filed as active; x = not tested or not shown.

SMILES	CYP2C9 activ	CYP2C9 inh	PLK1 inh	PLK1 PBD inh	CYP2C19 act	CYP2C19 inh
CSC(=NC#N)N1CCN(c2ccccc2)CC1	1	-4	-9	-7	0.5	51*
Cn1c(SCC(=O)N2CCN(c3ccccc3)CC2)nnc1-c1c[nH]c2ccccc12	0.8	16	67*	15	0.5	54*
CCN1C(=O)c2ccccc2S(=O)c2ccc(C(=O)NCCCN3CCCC3=O)cc21 (stereo not drawn)	0.9	14	x	x	1.1	-14
COc1cccc2c1OC1(C)CC2NC(=O)N1Cc1ccccc1 (stereo not drawn)	1.2	-20	-15	14	0.7	29
CCCn1nnc(NC(=O)c2cc(Br)cc(Br)c2OC)n1	0.7	27	-14	-14	0.2	83*
Cc1ccc(Nc2c(N)c(=O)oc3ccccc23)cc1	x	x	-5	5	x	x
C=CCSc1nnc(-c2c[nH]c3ccccc23)n1CCOC	1	-1	3	-18	0.5	45
Cc1cc(Cl)ccc1Oc1nccc(N(C)C)c1C#N	0.4	61*	-6	-10	0.8	24
CC(C)CC(=O)Nc1ccc(OCC(=O)O)cc1	1.1	-8	-12	-12	1.1	-9
COc1ccc(-c2nnc(SCC(=O)N3CCC(Cc4ccccc4)CC3)o2)cc1OC	0.4	65*	-1	-40	0.1	93*
O=C(Nc1cccc2ccccc12)/C(Cl)=C/c1ccccc1	3*	-199	-11	-34	1	4
O=C(CSc1nnc(-c2ccncc2)n1Cc1ccco1)Nc1nccs1	x	x	4	-7	x	x
Cc1ccc(-c2nnc(SCC(=O)CC(=O)Nc3ccccc3)n2-c2ccccc2)cc1	0.8	20	0	-14	1	3
Cc1cccc(Oc2ccccc2N)c1	1.2	-22	-9	12	0.7	34
Cc1ccc(-c2nc(C)sc2CC(=O)NCc2ccco2)cc1	0.6	42	-11	-15	0.4	56*
OCc1cn(-c2ccccc2)nc1-c1ccc2c(c1)OCCO2	1	0	-3	-4	0.8	20
Cc1c(CN(C)CCc2ccccc2)c(=O)n(-c2ccccc2)n1C	1.2	-16	-7	6	1.1	-13
CC(C)C(=O)Nc1nnc(SCC(=O)NCc2cccs2)s1	1	-2	-3	-3	1	3
COC(=O)c1ccc(/C=N/OCC(=O)NC2CCCCCCC2)cc1	0.4	65*	-11	-19	0.8	16
COC(=O)NC(=S)Nc1ccc(Oc2ccc(Cl)cc2Cl)c(Cl)c1	x	x	-1	-27	x	x
O=C(CCCOc1ccccc1)N1CCN(C(=O)c2ccco2)CC1	0.7	32	-2	5	0.7	31
CCn1c(CNc2ccc(C)cc2C)nnc1SCC(=O)N1CCCc2ccccc21	0.6	41	-4	-2	0.1	86*
CSc1nc2ccc(S(=O)(=O)N3CCCC3)cc2s1	0.5	53*	-10	3	0	99*
C=CCn1c(=O)c2c(C)c(C)sc2n2c(Nc3ccc(OC)cc3)nnc12	0.1	91*	-5	-9	0.8	23
O=C(Nc1ccncc1)c1cncc(Br)c1	0.7	30	-2	-10	0.1	87*
SMILES	CYP2C9 activ	CYP2C9 inh	PLK1 inh	PLK1 PBD inh	CYP2C19 act	CYP2C19 inh
COC(=O)C1=CN(c2cccc(C)c2)C=C(C(=O)OC)C1c1cc(OC)c(O)c([N+](=O)[O-])c1	0.5	51*	-15	0	0.7	32
O=C1Nc2ccccc2/C1=N/c1sc2c(c1C(=O)NCCc1ccccc1)CCCC2	0.5	50	-9	18	0.7	26
Cc1[nH]c2ccccc2c1C(c1ccccn1)N1CCC(C)CC1 (stereo not drawn)	1.1	-14	-8	-3	0.5	50
CCOC(=O)c1cccc(NC(=O)CSc2nnc(-c3cccnc3)n2CC)c1	0.4	64*	-1	14	0.5	53*
COC(=O)C1=C(C)Nc2ncnn2C1c1ccc(OCc2ccccc2)cc1 (stereo not drawn)	1	-1	x	x	1.1	-11
C=CC[n+]1c(-c2ccc(OC)c(OC)c2)csc1NNC(=O)Nc1ccccc1	0.8	20	-2	-7	0.9	12
O=C(CSc1ccc2c(c1)OCCO2)Nc1ccc(Cl)cn1	0.7	26	1	-15	0.3	71*
O=C(O)CCCNc1cc(N2CCC3(CC2)OCCO3)c2noc3c2c1C(=O)c1ccccc1-3	0.4	61*	36	7	0.7	26
O=C(NC1(C(F)(F)F)C(=O)Nc2c1c(=O)[nH]c(=O)n2-c1ccccc1)c1cccnc1 (stereo not drawn)	0.9	14	-1	-14	0.9	12
COc1ccc(C(C(=O)Nc2ccc(F)cc2)N(C(=O)Cn2nnc3ccccc32)C2CC2)cc1 (stereo not drawn)	0.7	29	-19	-17	0.8	23
CCOc1ccccc1CN1C(=O)NC(C)(c2ccccc2)C1=O (stereo not drawn)	1.1	-12	-6	-10	0.1	94*
CN(C=O)CP(=O)(O)CCN1CCCC1=O	x	x	-3	-20	x	x
COc1ccc(NC(=O)CCN2CCN(S(=O)(=O)c3cc(Cl)ccc3Cl)CC2)cc1	0.8	15	-3	-15	0.1	91*
Cc1ccc(-n2c(=O)c3c4c(sc3n3c(C)nnc23)COC(C(C)C)C4)cc1 (stereo not drawn)	x	x	-6	-11	x	x
Cn1c(=O)c2c(-c3ccccc3)n(-n3cnnc3)cc2n(C)c1=O	1	-4	-8	-4	1.1	-14
CCOC(=O)c1nn(-c2ccc(Cl)cc2)c2nc(Nc3ccccc3)cc(=O)n12	0.7	33	-19	-8	1.1	-8
CC(C)Oc1ccccc1C1Nc2ccccc2C(=O)N1c1ccc2c(c1)OCCO2 (stereo not drawn)	0	96*	-10	-3	0.1	95*
O=C(Nc1ccncc1)c1ccc(F)cc1	0.4	61*	20	-4	0.1	88*
Cc1noc(/C=C/N(C)C)c1S(=O)(=O)N1CCCC(C(=O)NCCC2=CCCCC2)C1 (stereo not drawn)	x	x	-12	-12	x	x
O=C(NCC(=O)N(Cc1cccs1)C(C(=O)NC1CCCCC1)c1cccnc1)c1ccco1 (stereo not drawn)	x	x	-8	-10	x	x
OCCn1c(SCCOc2ccccc2F)nc2ccccc21	0.5	52*	-7	-20	0.1	94*
COC(=O)Oc1ccc(/C=N/NC(=O)CSCc2ccccc2Br)cc1OC	0.3	67*	-7	21	0.4	56*
O=C(CSc1nnc(CNc2ccc(F)cc2)n1Cc1ccccc1)NCc1ccccc1	x	x	-8	-28	x	x
COc1ccc(C)cc1S(=O)(=O)Nc1ccc(F)cc1	0.3	72*	-3	-24	0.1	88*

Assay outcomes as filed in PubChem.
